# In PubChem BioAssay (Tox21):
# Inconclusive results are not listed. Values without a mark were called inactive. Active and inactive are the calls of the source. Calls come from the whole dose curve; as a rule, active = well fitted cell-killing curve with a large enough effect in the repeat runs; inconclusive = weak or mixed curves, or effect the other way; inactive = flat fitted curve, though single readings scatter.
# Assay: cAMP Responsive Elements (CRE) small molecule antagonists, cell-based qHTS assay: qHTS cell viability counter screen (AID 2060913); note: nearly all actives have a fitted effect of over 40% in size
# Settings: CRE-bla HEK293T viability, CellTiter-Glo luminescence, 5 h; series mostly up to 92.4 µM; viability change, negative = cytotoxic: at the top concentration
# Summary of the method: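 Cytotoxicity counter screen multiplexed with the CRE-bla antagonist read: HEK293T cells in DMEM with dialyzed FBS and 25 mM HEPES were treated 3 hrs under 0.25 uM final NKH477, then viability measured by CellTiter-Glo luminescence.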
# % is set by controls: 0 for no effect and ±100 for the full control effect; potency is the fitted concentration of half-maximal effect.
SMILES,"viability change, negative = cytotoxic",Potency
COc1cccc2c1C(=O)c1c(O)c3c(c(O)c1C2=O)C[C@@](O)(C(=O)CO)CC3OC1CC(N2CCOC(OC)C2)C(O)C(C)O1 (some centres undefined),10.2% [at 42.5 µM],–
O=C1C2(Cl)C3(Cl)C4(Cl)C(Cl)(Cl)C5(Cl)C3(Cl)C1(Cl)C5(Cl)C24Cl (centres undefined),–,60.1 µM (active)
O=S(=O)(c1ccc(Cl)cc1)c1ccc(Cl)cc1,-11.8%,–
O=[N+]([O-])c1c2ccccc2cc2ccccc12,-2.26%,–
OC(c1ccc(Cl)cc1)(c1ccc(Cl)cc1)c1cccnc1,-11%,–
CCC(C)Br (centres undefined),0.473%,–
COc1cc(C[C@@H](C)N)c(OC)cc1C,-1.48%,–
Clc1ccc(CCC(Cn2ccnc2)Sc2c(Cl)cccc2Cl)cc1 (centres undefined),-13.5% [at 42.5 µM],–
CCCCCCCCCC(=O)O[C@H]1CC[C@H]2[C@@H]3CCC4=CC(=O)CC[C@@H]4[C@H]3CC[C@]12C,1.26% [at 42.5 µM],–
CCC[CH2][Sn]([CH2]CCC)([CH2]CCC)[CH2]CCC,-26%,–
ClC(Cl)=C(c1ccc(Cl)cc1)c1ccccc1Cl,-22.5%,–
Nc1n[nH]c(N)n1,2.01%,–
CC(C)(OO)c1ccccc1,2.56%,–
Nc1c(Cl)c(F)nc(OCC(=O)O)c1Cl,-6.16%,–
CC(CC(C#N)(c1ccccc1)c1ccccc1)N(C)C (centres undefined),-2.24%,–
CCN(CC)c1c([N+](=O)[O-])cc(C(F)(F)F)c(N)c1[N+](=O)[O-],–,54.5 µM (active)
CN(C)CCN(C)C,-4.28%,–
CC(=O)[C@H]1CC[C@H]2[C@@H]3CC[C@H]4C[C@H](O)CC[C@]4(C)[C@H]3C(=O)C[C@]12C,2.47% [at 42.5 µM],–
CCOP(=S)(OCC)Oc1ccc([N+](=O)[O-])cc1,–,inactive
C[C@@H]1CN(C2CCC(C#N)(c3ccc(F)cc3)CC2)CC[C@]1(C(=O)O)c1ccccc1 (some centres undefined),-0.932% [at 42.5 µM],–

SMILES,"viability change, negative = cytotoxic",Potency
ClCCCN1CCN(c2cccc(Cl)c2)CC1,-2.15% [at 42.5 µM],–
ClC=C(Cl)Cl,15.3%,–
O=C(O)c1cc(Cl)ccc1Cl,6.42%,–
COC(=O)Nc1cccc(OC(=O)Nc2cccc(C)c2)c1,3.15%,–
Brc1ccc(Oc2ccc(Br)cc2Br)c(Br)c1,-14.9%,–
CS(=O)(=O)c1ccc(C(=O)C2C(=O)CCCC2=O)c([N+](=O)[O-])c1,2.04%,–
CN=C=O,3.84%,–
COCC(=O)N(c1c(C)cccc1C)[C@H](C)C(=O)OC,-0.0434%,–
CN1CC[C@]23c4c5ccc(O)c4O[C@H]2[C@@H](O)CC[C@H]3[C@H]1C5,-1.04%,–
CCCCCCCCCC[N+](C)(C)CCCCCCCCCC,–,30.6 µM (active)
N#Cc1ccccc1N,-10.8%,–
CCCOC(=O)c1ccccc1C(=O)OCCC,–,inactive
COCC(C)N(C(=O)CCl)c1c(C)csc1C (centres undefined),2.47%,–
CCOP(=S)(OCC)SCSP(=S)(OCC)OCC,-0.724%,–
O=[N+]([O-])c1c(Cl)c(Cl)cc(Cl)c1Cl,0.21%,–
Fc1cc(Br)ccc1CBr,-4.96% [at 42.5 µM],–
Oc1cc(Cl)c(Cl)cc1Cl,–,inactive
Clc1ccc(C(c2ccc(Cl)cc2)C(Cl)Cl)cc1,-17.4%,–
O=[N+]([O-])c1ccc(Cl)c(Cl)c1,–,inactive
